Results on 14 compounds are retold here after PubChem BioAssay (NCI).

Each structure is given as a SMILES string. The panel holds about 83,000 compounds, 20% with a hit somewhere; the sample as a whole holds those more often.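 The test compound was applied at a single concentration to cells in 96-well plates for 48 hours, and percent growth was recorded.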 Values without a mark were called inactive. Activity calls are given as the source filed them. How the source made its calls: active means growth percent below 10; inactive means the rest.

What all share (assay): NCI-60 one-dose screen, 48 h (100 = growth as untreated, 0 = no growth, -100 = all killed)
In one test the test system is NCI-H226 lung. The conditions noted are these: 10 µM.
The test system of a further test is NCI-H322M lung. The note with it: 10 µM unless noted.
In another test the test system is HOP-62 NSCLC. The conditions noted are these: 10 µM unless noted.
In the next test the test system is NCI-H460 lung. The conditions noted are these: 10 µM unless noted.
A further test concerns HOP-92 NSCLC. The note with it: 10 µM unless noted.
Another test relates to NCI-H522 lung. The conditions noted are these: 10 µM.
The next test deals with A549/ATCC NSCLC. The note with it: 10 µM unless noted.
The subject of another test is 786-0 renal. The conditions noted are these: 10 µM unless noted.
In another test the test system is COLO 205 colon. The conditions noted are these: 10 µM unless noted.

On to `COc1ccc(-c2nn(-c3ccc(NC(=O)c4ccc(Cl)c(Cl)c4)cc3)cc2-c2ccncc2)cc1Cl`, for which the growth is 75.8% in the test with NCI-H226 lung; 69.1% in the test with NCI-H322M lung; 6.02% (active) with HOP-62 NSCLC; 20.6% in the test on NCI-H460 lung; 37.1% in the test with HOP-92 NSCLC; 54.3% with NCI-H522 lung. Moreover, the growth in the test with A549/ATCC NSCLC was 42.7%; with 786-0 renal, -33% (active); in the test on COLO 205 colon, -27.2% (active).

Consider `N#Cc1c(O)c2c(c(O)c1C#N)C(=O)c1ccccc1C2=O`, for which the growth with NCI-H226 lung was 87.8%; with NCI-H322M lung, 38.4%; in the test with HOP-62 NSCLC, 59.8%; in the test on NCI-H460 lung it was 22.7%; with HOP-92 NSCLC, 88.5%; with NCI-H522 lung, -5.65% (active). Besides, the growth is 27.3% in the test on A549/ATCC NSCLC, 90.9% with 786-0 renal and -4.03% (active) in the test on COLO 205 colon.

On to `C[C@@H](Oc1cc(-c2cnn(C3CC4(CNC4)C3)c2)cnc1N)c1c(Cl)ccc(F)c1Cl`, for which the growth in the test on NCI-H226 lung is 65.9%; in the test with NCI-H322M lung, 72.1%; with HOP-62 NSCLC it was 49.9%; in the test with NCI-H460 lung it was 15.9%; with HOP-92 NSCLC, 0.0528% (active); in the test with NCI-H522 lung, 69.1%. Further, the growth with A549/ATCC NSCLC was 19.6%; with 786-0 renal, 53%; in the test with COLO 205 colon it was 5.17% (active).

For `Cc1nc(NC(=O)COc2cccc(/C=C3\COc4ccccc4C3=O)c2)sc1C`, the growth in the test with NCI-H226 lung was 83.2%; in the test on NCI-H322M lung, 58.6%; in the test on HOP-62 NSCLC, 71.9%; in the test with NCI-H460 lung it was 9.93% (active); in the test with HOP-92 NSCLC, -20.3% (active); in the test with NCI-H522 lung it was -49.6% (active). Further, the growth in the test on A549/ATCC NSCLC was 30.1%; with 786-0 renal, 72.1%; in the test on COLO 205 colon, 16.6%.

With `O=C(O)C[C@H](O)C[C@H](O)/C=C/c1c(C2CC2)nc2ccccc2c1-c1ccc(F)cc1`, the growth in the test on NCI-H226 lung is 65.6%; in the test on NCI-H322M lung, 58.1%; in the test with HOP-62 NSCLC, 84.9%; in the test on NCI-H460 lung it was 94.4%; in the test with HOP-92 NSCLC, -12% (active); in the test on NCI-H522 lung, 53.7%. For the same compound, the growth in the test with A549/ATCC NSCLC is 105%; in the test on 786-0 renal, 91.9%; in the test on COLO 205 colon it was 102%.

Regarding `C[C@@H](Oc1cc(-c2cnn(C3CC4(CCNCC4)C3)c2)cnc1N)c1c(F)ccc(Cl)c1Cl`, the growth in the test on NCI-H226 lung is 65.5%; with NCI-H322M lung it was 44.4%; with HOP-62 NSCLC, 28.4%; with NCI-H460 lung, -11.7% (active); in the test with HOP-92 NSCLC, -18.8% (active); in the test on NCI-H522 lung it was -0.334% (active). Moreover, the values for the growth with A549/ATCC NSCLC, in the test with 786-0 renal and in the test with COLO 205 colon were -14.4% (active), -2.08% (active) and -8.9% (active), respectively.

For the compound `Cc1nc2cc(Nc3nc(Nc4ccc(F)cc4)nc(N4CCCC4)n3)ccc2n1Cc1ccccc1`, the growth was -17.1% (active) with NCI-H226 lung; 21.4% with NCI-H322M lung; -22.5% (active) in the test with HOP-62 NSCLC; -30.4% (active) with NCI-H460 lung; -12.3% (active) with HOP-92 NSCLC; -4.13% (active) with NCI-H522 lung. Also, the growth with A549/ATCC NSCLC was -0.672% (active); in the test on 786-0 renal, -21.7% (active); in the test on COLO 205 colon, -72.6% (active).

In the case of `CCOC(=O)C(CC(c1ccccc1)N1CCCCC1)[N+](=O)[O-]` (stereo unspecified), the growth was 82.9% in the test with NCI-H226 lung; 88.5% in the test on NCI-H322M lung; 86% in the test on HOP-62 NSCLC; 68% in the test on NCI-H460 lung; 78.4% in the test with HOP-92 NSCLC; 59.4% in the test with NCI-H522 lung. For the same compound, the growth is 76.4% in the test with A549/ATCC NSCLC, 93.3% in the test with 786-0 renal and 108% in the test with COLO 205 colon.

Turning to `CCC(C)[C@H]1O[C@]2(CC[C@@H]1C)C[C@@H]1C[C@@H](C/C=C(\C)[C@@H](OC3C[C@H](OC)C(O[C@H]4C[C@H](OC)[C@@H](O)[C@H](C)O4)[C@H](C)O3)[C@@H](C)/C=C/C=C3\CO[C@@H]4[C@H](O)C(C)=C[C@@H](C(=O)O1)[C@]34O)O2` (stereo partly specified), the growth in the test on NCI-H226 lung was 6.79% (active); in the test on NCI-H322M lung, 52.7%; with HOP-62 NSCLC, 29.5%; in the test on NCI-H460 lung it was 3.02% (active); with HOP-92 NSCLC, -6.11% (active); in the test on NCI-H522 lung, 17.2%. Further, the growth is 21.3% in the test on A549/ATCC NSCLC, -79.7% (active) in the test on 786-0 renal and -41.6% (active) in the test with COLO 205 colon.

As to `COc1cc(C2C3=C(COC3=O)N(CCO)c3cc4c(cc32)OCO4)cc(OC)c1O` (stereo unspecified), the growth in the test with NCI-H226 lung is 61.7%; with NCI-H322M lung, 52.5%; with HOP-62 NSCLC it was 41.7%; in the test with NCI-H460 lung it was 16.1%; in the test with HOP-92 NSCLC, 66%; in the test on NCI-H522 lung, -40.7% (active). Besides, the growth was 52.1% with A549/ATCC NSCLC, 20% in the test with 786-0 renal and 7.23% (active) in the test with COLO 205 colon.

As to `COc1cccc(C2C3=C(COC3=O)N(CCO)c3cc4c(cc32)CCC4)c1` (stereo unspecified), the growth is 13.4% with NCI-H226 lung; 30.3% in the test with NCI-H322M lung; 19.2% with HOP-62 NSCLC; 1.42% (active) in the test with NCI-H460 lung; 48.2% with HOP-92 NSCLC; -50.4% (active) in the test on NCI-H522 lung. Further, the figures for the growth in the test with A549/ATCC NSCLC, in the test with 786-0 renal and in the test on COLO 205 colon were 12.1%, 0.563% (active) and -78.5% (active), respectively.

Turning to `Cc1nc(NN)c([N+](=O)[O-])c(NN)n1`, the growth in the test with NCI-H226 lung was 106%; in the test with NCI-H322M lung it was 110%; in the test with HOP-62 NSCLC, 110%; in the test on NCI-H460 lung, 103%; with HOP-92 NSCLC it was 102%; with NCI-H522 lung it was 108%. Moreover, the growth in the test with A549/ATCC NSCLC was 100%; in the test with 786-0 renal it was 104%; in the test on COLO 205 colon, 118%.

For the compound `O=C1/C(=C/c2ccc(Cl)cc2)CN(Cc2cn(CCCNc3ccnc4cc(Cl)ccc34)nn2)C/C1=C\c1ccc(Cl)cc1`, the growth was -81.4% (active) in the test on NCI-H226 lung; -28.9% (active) in the test on NCI-H322M lung; -69.4% (active) in the test with HOP-62 NSCLC; -67.6% (active) in the test with NCI-H460 lung; -65.3% (active) with HOP-92 NSCLC; -92.8% (active) in the test on NCI-H522 lung. The growth in the test on A549/ATCC NSCLC is -62.9% (active); with 786-0 renal it was -74.4% (active); in the test with COLO 205 colon, -61.3% (active).

As to `COc1ccc(/C=C2\CN(Cc3cn(CCCNc4ccnc5cc(Cl)ccc45)nn3)C/C(=C\c3ccc(OC)cc3)C2=O)cc1`, the growth in the test with NCI-H226 lung is 96.7%; in the test on NCI-H322M lung, 80.1%; in the test with HOP-62 NSCLC, 63.6%; in the test on NCI-H460 lung, 86.3%; in the test with HOP-92 NSCLC, 53.8%; in the test on NCI-H522 lung, 87.9%. In addition, the growth with A549/ATCC NSCLC was 65.7%; in the test with 786-0 renal, 76.3%; in the test on COLO 205 colon, 81.6%.
